For nine sequences, binding signal results are on record in PMC7862700, “An all-to-all approach to the identification of sequence-specific readers for epigenetic DNA modifications on cytosine”.

Common to all, as to assay: DAPPL (digital affinity profiling via proximity ligation, sequencing); 10 mM Tris-HCl pH 7.5, 50 mM NaCl, 1 mM DTT, 4% glycerol, room temperature, 30 min; GST-TFs on glutathione beads, 16-mer random dsDNA library, 0.1% formaldehyde crosslink after washing; high values mean tight binding
Settings in all cases: protein: recombinant; tags: N-terminal GST; dsDNA, one strand shown

For one experiment, the target named is T1, FLI1 (Homo sapiens, UniProt Q01543 1-452).
T1 sequence: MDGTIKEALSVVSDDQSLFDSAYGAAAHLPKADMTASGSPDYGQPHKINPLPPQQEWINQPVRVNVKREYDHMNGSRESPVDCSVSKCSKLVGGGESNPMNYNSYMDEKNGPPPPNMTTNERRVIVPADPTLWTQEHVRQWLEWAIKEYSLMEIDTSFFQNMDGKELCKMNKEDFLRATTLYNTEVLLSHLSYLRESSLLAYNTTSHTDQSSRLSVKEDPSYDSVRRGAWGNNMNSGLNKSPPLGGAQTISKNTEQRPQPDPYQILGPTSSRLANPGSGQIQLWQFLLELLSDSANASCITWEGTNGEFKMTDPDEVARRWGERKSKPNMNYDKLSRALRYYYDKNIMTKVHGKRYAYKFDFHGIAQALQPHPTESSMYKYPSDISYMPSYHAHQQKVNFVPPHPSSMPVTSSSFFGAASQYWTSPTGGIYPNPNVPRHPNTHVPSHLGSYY
The procedure, abridged:
(§1)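 Binding signal is each hexamer's read frequency for a factor divided by its frequency in the tag-only sample. The factors were GST-fused human transcription factors from yeast, captured on glutathione beads, DNA-barcoded and pooled with that sample. Pools were incubated with 200 nmole of a random double-stranded 16-mer DNA library in Tris/NaCl/DTT/glycerol buffer at room temperature for 30 min, then washed, crosslinked with 0.1% formaldehyde, proximity-ligated with BsaI/T4 ligase (1 h, 37 °C), PCR-amplified and sequenced on an Illumina NextSeq500.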

The target of a further experiment is T2, ELK1 (Homo sapiens, UniProt P19419 1-428).
T2 sequence: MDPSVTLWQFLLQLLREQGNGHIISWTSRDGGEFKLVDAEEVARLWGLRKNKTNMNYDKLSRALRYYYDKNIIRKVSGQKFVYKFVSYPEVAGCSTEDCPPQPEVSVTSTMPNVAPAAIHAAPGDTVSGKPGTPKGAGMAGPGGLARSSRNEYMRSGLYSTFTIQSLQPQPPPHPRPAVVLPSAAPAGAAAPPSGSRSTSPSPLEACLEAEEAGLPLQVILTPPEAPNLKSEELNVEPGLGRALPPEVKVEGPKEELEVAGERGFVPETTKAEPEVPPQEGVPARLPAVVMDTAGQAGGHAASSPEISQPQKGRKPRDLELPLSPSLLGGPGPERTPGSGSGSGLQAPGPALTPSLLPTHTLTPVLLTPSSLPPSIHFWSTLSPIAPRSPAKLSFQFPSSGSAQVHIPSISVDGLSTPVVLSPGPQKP
The method, boiled down:
as §1

The target in another experiment is T3, GABPA (Homo sapiens, UniProt Q06546 1-454).
T3 sequence: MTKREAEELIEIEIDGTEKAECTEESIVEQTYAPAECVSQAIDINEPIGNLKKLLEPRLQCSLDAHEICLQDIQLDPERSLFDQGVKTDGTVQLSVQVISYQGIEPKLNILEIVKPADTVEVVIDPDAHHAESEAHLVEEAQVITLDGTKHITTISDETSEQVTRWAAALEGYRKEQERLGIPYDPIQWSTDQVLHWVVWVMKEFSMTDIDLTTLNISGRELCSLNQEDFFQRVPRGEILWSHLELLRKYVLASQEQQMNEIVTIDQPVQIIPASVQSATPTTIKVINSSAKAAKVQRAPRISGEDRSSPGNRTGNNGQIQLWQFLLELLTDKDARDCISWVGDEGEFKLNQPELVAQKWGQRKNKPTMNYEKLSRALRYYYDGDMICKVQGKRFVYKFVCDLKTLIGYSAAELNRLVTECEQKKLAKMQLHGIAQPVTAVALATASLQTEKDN
The procedure, abridged: as §1

For the next experiment, the target named is T4, ERG (Homo sapiens, UniProt P11308 1-479).
T4 sequence: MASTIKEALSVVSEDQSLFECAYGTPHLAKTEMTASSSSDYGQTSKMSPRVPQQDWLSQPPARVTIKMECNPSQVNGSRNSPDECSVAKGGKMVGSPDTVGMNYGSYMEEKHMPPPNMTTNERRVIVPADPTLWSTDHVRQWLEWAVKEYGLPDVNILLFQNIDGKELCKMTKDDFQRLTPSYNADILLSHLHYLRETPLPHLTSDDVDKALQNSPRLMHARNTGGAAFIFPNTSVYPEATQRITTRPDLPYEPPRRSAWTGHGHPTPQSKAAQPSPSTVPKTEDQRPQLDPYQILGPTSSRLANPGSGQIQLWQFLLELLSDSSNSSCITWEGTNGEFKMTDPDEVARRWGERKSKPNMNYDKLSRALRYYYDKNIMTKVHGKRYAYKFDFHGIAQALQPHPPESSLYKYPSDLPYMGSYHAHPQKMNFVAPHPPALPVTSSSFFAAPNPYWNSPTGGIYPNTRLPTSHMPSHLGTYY
The method, boiled down: as §1

For a further experiment, the target named is ELF1 (Homo sapiens, UniProt P32519 1-619). The procedure, abridged:
as §1

Another experiment addresses T5, EHF (Homo sapiens, UniProt Q9NZC4 1-300).
T5 sequence: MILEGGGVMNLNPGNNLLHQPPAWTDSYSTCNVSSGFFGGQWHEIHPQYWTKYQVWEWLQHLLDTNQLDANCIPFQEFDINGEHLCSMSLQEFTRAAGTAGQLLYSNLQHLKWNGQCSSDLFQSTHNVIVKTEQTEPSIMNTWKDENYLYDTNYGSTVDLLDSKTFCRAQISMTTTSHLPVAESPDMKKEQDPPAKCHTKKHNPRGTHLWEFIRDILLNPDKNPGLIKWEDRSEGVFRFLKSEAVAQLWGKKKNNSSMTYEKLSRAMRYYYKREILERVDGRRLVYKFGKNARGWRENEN
The method, boiled down: as §1

The target in a further experiment is SPI1 (Homo sapiens, UniProt P17947 1-270). The procedure, abridged: as §1
Another experiment has as its target SPIB (Homo sapiens, UniProt Q01892 1-262). The procedure, abridged:
as §1

In another experiment the target is T6, ELK3 (Homo sapiens, UniProt P41970 1-407).
T6 sequence: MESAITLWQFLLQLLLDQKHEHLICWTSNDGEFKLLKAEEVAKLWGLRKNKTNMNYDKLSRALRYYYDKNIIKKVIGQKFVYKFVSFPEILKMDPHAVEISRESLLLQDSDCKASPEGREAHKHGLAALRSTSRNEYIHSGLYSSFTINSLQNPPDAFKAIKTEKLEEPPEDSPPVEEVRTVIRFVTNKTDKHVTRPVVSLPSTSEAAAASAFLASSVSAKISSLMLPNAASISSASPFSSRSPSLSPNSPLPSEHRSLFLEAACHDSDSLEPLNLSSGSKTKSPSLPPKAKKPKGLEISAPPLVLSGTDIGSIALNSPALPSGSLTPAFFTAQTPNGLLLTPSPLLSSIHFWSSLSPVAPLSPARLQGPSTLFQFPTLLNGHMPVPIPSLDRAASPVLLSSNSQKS
The method, boiled down:
as §1

Chain of ELF1 (P32519 whole entry): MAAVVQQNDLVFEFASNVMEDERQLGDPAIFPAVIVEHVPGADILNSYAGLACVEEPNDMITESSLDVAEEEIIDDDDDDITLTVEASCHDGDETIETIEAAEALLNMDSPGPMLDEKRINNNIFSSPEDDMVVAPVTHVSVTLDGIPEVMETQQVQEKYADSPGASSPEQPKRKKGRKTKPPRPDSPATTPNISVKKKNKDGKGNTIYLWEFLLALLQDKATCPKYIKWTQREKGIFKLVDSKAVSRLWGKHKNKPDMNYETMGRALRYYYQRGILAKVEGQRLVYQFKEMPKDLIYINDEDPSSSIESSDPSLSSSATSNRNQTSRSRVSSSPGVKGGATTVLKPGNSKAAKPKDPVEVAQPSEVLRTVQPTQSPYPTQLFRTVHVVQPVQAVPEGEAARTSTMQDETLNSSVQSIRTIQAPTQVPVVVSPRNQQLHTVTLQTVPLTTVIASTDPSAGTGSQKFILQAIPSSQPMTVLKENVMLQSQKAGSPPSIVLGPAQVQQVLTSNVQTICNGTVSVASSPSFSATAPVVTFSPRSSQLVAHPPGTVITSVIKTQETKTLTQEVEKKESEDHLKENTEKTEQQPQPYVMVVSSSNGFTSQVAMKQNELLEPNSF
Chain of SPIB (Q01892 whole entry): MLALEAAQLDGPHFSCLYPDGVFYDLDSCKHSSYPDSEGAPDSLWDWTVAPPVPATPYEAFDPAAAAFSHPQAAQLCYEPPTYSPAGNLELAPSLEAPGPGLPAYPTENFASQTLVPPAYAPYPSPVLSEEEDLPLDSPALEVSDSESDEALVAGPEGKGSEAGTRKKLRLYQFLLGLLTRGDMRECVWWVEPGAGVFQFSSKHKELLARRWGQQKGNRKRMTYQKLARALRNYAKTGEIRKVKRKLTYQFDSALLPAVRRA

In the case of TTGTTT, the binding signal is 1.46 fold enrichment (6-mer frequency, TF over GST control) with FLI1; 1.45 fold enrichment (6-mer frequency, TF over GST control) with ELK1; 1.36 fold enrichment (6-mer frequency, TF over GST control) with GABPA; 1.6 fold enrichment (6-mer frequency, TF over GST control) with ERG; 1.37 fold enrichment (6-mer frequency, TF over GST control) in the experiment with ELF1; 1.51 fold enrichment (6-mer frequency, TF over GST control) in the experiment with EHF. For the same sequence, the binding signal is 1.28 fold enrichment (6-mer frequency, TF over GST control) in the experiment with SPI1; 1.52 fold enrichment (6-mer frequency, TF over GST control) in the experiment with SPIB; 1.49 fold enrichment (6-mer frequency, TF over GST control) with ELK3.

As to TTAATA, the binding signal is 1.28 fold enrichment (6-mer frequency, TF over GST control) with FLI1; 1.23 fold enrichment (6-mer frequency, TF over GST control) with ELK1; 1.18 fold enrichment (6-mer frequency, TF over GST control) in the experiment with GABPA; 1.16 fold enrichment (6-mer frequency, TF over GST control) with ERG; 1.16 fold enrichment (6-mer frequency, TF over GST control) with ELF1; 1.23 fold enrichment (6-mer frequency, TF over GST control) with EHF. Besides, the binding signal with SPI1 is 1.09 fold enrichment (6-mer frequency, TF over GST control); with SPIB it was 1.22 fold enrichment (6-mer frequency, TF over GST control); with ELK3, 1.29 fold enrichment (6-mer frequency, TF over GST control).

Consider CGCCCT, for which the binding signal with FLI1 is 1.44 fold enrichment (6-mer frequency, TF over GST control); with ELK1, 1.36 fold enrichment (6-mer frequency, TF over GST control); with GABPA it was 1.37 fold enrichment (6-mer frequency, TF over GST control); with ERG it was 1.31 fold enrichment (6-mer frequency, TF over GST control); with ELF1, 1.43 fold enrichment (6-mer frequency, TF over GST control); in the experiment with EHF it was 1.35 fold enrichment (6-mer frequency, TF over GST control). Moreover, the binding signal with SPI1 is 1.24 fold enrichment (6-mer frequency, TF over GST control); in the experiment with SPIB, 1.36 fold enrichment (6-mer frequency, TF over GST control); in the experiment with ELK3, 1.5 fold enrichment (6-mer frequency, TF over GST control).

In the case of GCTTTG, the binding signal with FLI1 is 1.24 fold enrichment (6-mer frequency, TF over GST control); with ELK1, 1.1 fold enrichment (6-mer frequency, TF over GST control); in the experiment with GABPA, 1.11 fold enrichment (6-mer frequency, TF over GST control); with ERG, 1.15 fold enrichment (6-mer frequency, TF over GST control); with ELF1, 1.14 fold enrichment (6-mer frequency, TF over GST control); with EHF it was 1.15 fold enrichment (6-mer frequency, TF over GST control). In addition, the binding signal in the experiment with SPI1 was 1.07 fold enrichment (6-mer frequency, TF over GST control); in the experiment with SPIB, 1.14 fold enrichment (6-mer frequency, TF over GST control); with ELK3, 1.12 fold enrichment (6-mer frequency, TF over GST control).

Regarding TGGCAT, the binding signal was 1.23 fold enrichment (6-mer frequency, TF over GST control) with FLI1; 1.2 fold enrichment (6-mer frequency, TF over GST control) with ELK1; 1.2 fold enrichment (6-mer frequency, TF over GST control) in the experiment with GABPA; 1.14 fold enrichment (6-mer frequency, TF over GST control) in the experiment with ERG; 1.17 fold enrichment (6-mer frequency, TF over GST control) in the experiment with ELF1; 1.12 fold enrichment (6-mer frequency, TF over GST control) with EHF. Moreover, the binding signal with SPI1 was 1.11 fold enrichment (6-mer frequency, TF over GST control); in the experiment with SPIB it was 1.07 fold enrichment (6-mer frequency, TF over GST control); with ELK3, 1.13 fold enrichment (6-mer frequency, TF over GST control).

Regarding TGACCC, the binding signal with FLI1 is 1.34 fold enrichment (6-mer frequency, TF over GST control); with ELK1, 1.29 fold enrichment (6-mer frequency, TF over GST control); with GABPA it was 1.38 fold enrichment (6-mer frequency, TF over GST control); in the experiment with ERG, 1.4 fold enrichment (6-mer frequency, TF over GST control); with ELF1 it was 1.43 fold enrichment (6-mer frequency, TF over GST control); with EHF it was 1.51 fold enrichment (6-mer frequency, TF over GST control). Also, the binding signal was 1.26 fold enrichment (6-mer frequency, TF over GST control) in the experiment with SPI1; 1.3 fold enrichment (6-mer frequency, TF over GST control) in the experiment with SPIB; 1.4 fold enrichment (6-mer frequency, TF over GST control) in the experiment with ELK3.

Turning to TTATGT, the binding signal in the experiment with FLI1 was 1.3 fold enrichment (6-mer frequency, TF over GST control); in the experiment with ELK1, 1.3 fold enrichment (6-mer frequency, TF over GST control); in the experiment with GABPA it was 1.27 fold enrichment (6-mer frequency, TF over GST control); with ERG, 1.31 fold enrichment (6-mer frequency, TF over GST control); in the experiment with ELF1 it was 1.24 fold enrichment (6-mer frequency, TF over GST control); in the experiment with EHF, 1.28 fold enrichment (6-mer frequency, TF over GST control). Further, the binding signal in the experiment with SPI1 was 1.31 fold enrichment (6-mer frequency, TF over GST control); with SPIB, 1.32 fold enrichment (6-mer frequency, TF over GST control); with ELK3 it was 1.22 fold enrichment (6-mer frequency, TF over GST control).

Consider CTCGAG, for which the binding signal is 1.23 fold enrichment (6-mer frequency, TF over GST control) with FLI1; 1.34 fold enrichment (6-mer frequency, TF over GST control) with ELK1; 1.35 fold enrichment (6-mer frequency, TF over GST control) with GABPA; 1.31 fold enrichment (6-mer frequency, TF over GST control) with ERG; 1.28 fold enrichment (6-mer frequency, TF over GST control) with ELF1; 1.21 fold enrichment (6-mer frequency, TF over GST control) with EHF. The binding signal was 1.35 fold enrichment (6-mer frequency, TF over GST control) with SPI1; 1.31 fold enrichment (6-mer frequency, TF over GST control) in the experiment with SPIB; 1.18 fold enrichment (6-mer frequency, TF over GST control) in the experiment with ELK3.

Turning to GCTATT, the binding signal in the experiment with FLI1 was 1.33 fold enrichment (6-mer frequency, TF over GST control); with ELK1, 1.34 fold enrichment (6-mer frequency, TF over GST control); with GABPA, 1.36 fold enrichment (6-mer frequency, TF over GST control); with ERG, 1.3 fold enrichment (6-mer frequency, TF over GST control); in the experiment with ELF1, 1.26 fold enrichment (6-mer frequency, TF over GST control); with EHF, 1.39 fold enrichment (6-mer frequency, TF over GST control). Moreover, the binding signal is 1.3 fold enrichment (6-mer frequency, TF over GST control) in the experiment with SPI1; 1.28 fold enrichment (6-mer frequency, TF over GST control) in the experiment with SPIB; 1.39 fold enrichment (6-mer frequency, TF over GST control) in the experiment with ELK3.
